# “And” between values parts separate entries of the source, which are not always exact repeats. Equal entries are not always repeated. Records with an inconclusive call do not appear. A call without a number means that no potency is given here. The source made the active and inactive calls. Unless noted, the call rests on the fitted dose curve; in most records, active means well fitted curve in the direction sought with a large enough effect; inconclusive means small, poorly fitted or top-dose-only effect, or another doubt; inactive means no such curve, though single readings can be large; an effect the other way counts as inactive or inconclusive.
# What was measured:
# [1] = molecular target: Cytochrome P450 1A2 (Homo sapiens) (UniProt P05177); experiment: p450-cyp1a2 (AID 410; calls by dose curve; further: potency means the concentration at half of the fitted maximal effect)
# Outline: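 Inhibition was calculated relative to 57 uM furafylline (full inhibition). The reaction used human CYP1A2 at 20nM with Luciferin-ME at its Km, 100uM, driven by an NADPH-regenerating system for 60 min at room temperature.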
# [2] = molecular target: Glucocorticoid receptor (Homo sapiens) (UniProt P04150); experiment: GR-EFC Redistribution (AID 451; calls by dose curve; further: potency means the concentration at half of the fitted maximal effect); details: CHO-K1 GR-EFC translocation, beta-gal luminescence, 2 h
# Outline: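 CHO-K1 cells expressing nuclear EA and GR-ED fragments of b-gal; compounds titrated up to 46 uM final, 2 h at 37 C. GR nuclear translocation read as complemented b-gal luminescence after 1 h RT detection.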
# [3] = molecular target: Mitogen-activated protein kinase 10 (Mus musculus) (UniProt Q61831); experiment: JNK3 AlphaScreen Assay (AID 530; active means well fitted curve in either direction with a large enough effect, not every such curve was filed as active;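 further: kinase came from lysate of stimulated human HepG2 cells; signal reports phosphorylation of biotinylated GST-cJun 1-79 at Ser73 with 10 µM ATP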)
# Outline: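 qHTS format: compounds tested as titrations against IL-1beta/TNF-alpha-activated HepG2 lysate JNK3 with biotin-GST-cJun substrate and 10 uM ATP at room temperature. Loss of anti-phospho-cJun AlphaScreen signal indicates inhibition.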
# [4] = molecular target: Cytochrome P450 3A4 (Homo sapiens) (UniProt P08684); experiment: qHTS Assay for Activators of Cytochrome P450 3A4 (AID 885); further: nearly all actives have a fitted effect of over 65% in size
# Outline: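 Steps: enzyme/substrate mix dispensed; compound added, 10 min RT; NADPH regeneration solution added, 60 min RT; luciferin detection buffer stops reaction; 20 min later luminescence measured.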
# [5] = molecular target: DNA dC->dU-editing enzyme APOBEC-3G (Homo sapiens) (UniProt Q9HC16); experiment: qHTS for inhibitors of Vif-A3G interactions: Validation (AID 588379)
# Outline: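 HeLa cells stably expressing Vif and A3G-eYFP, 700 cells/well, incubated overnight at 37 deg C, then exposed to compound overnight at 37 deg C. Inhibition of Vif-mediated degradation read as increased yellow fluorescence (Ex 488/Em 500-530) by laser-scanning cytometry.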
# [6] = Primary qHTS for small molecule stabilizers of the endoplasmic reticulum resident proteome: Secreted ER Calcium Modulated Protein (SERCaMP) assay (AID 1508630)
# Outline: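 GLuc-SERCaMP-expressing SH-SY5Y cells, pretreated 16 h with compound, are challenged with thapsigargin to empty ER calcium stores; after 4 h, coelenterazine is added directly to the medium and luminescence is imaged.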
# [7] = molecular target: Glucocorticoid receptor (Homo sapiens) (UniProt P04150); experiment: GR-GFP Redistribution (AID 450;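 active means compounds whose dose series gives a full or clear partial fitted curve of increased nuclear translocation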; further: potency means the concentration at half of the fitted maximal effect); details: U2OS GR-GFP nuclear translocation, laser cytometry, 2 h
# [8] = molecular target: 3',5'-cyclic-AMP phosphodiesterase 4B (Homo sapiens) (UniProt Q07343); experiment: qHTS Assay for Inhibitors of PDE-IV (AID 607; active means well fitted activation curve with a large enough effect in the main read-out, with a control signal flat, not every such curve was filed as active)
# Outline: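 The readout is membrane depolarisation from a cAMP-sensing CNG channel, detected with a potential dye at ex 535/em 590. Cells were HEK293-derived (endogenous PDE-IV) at 1000 cells/well, titrated up to 22.9 uM final.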
# [9] = molecular target: Cytochrome P450 2C9 (Homo sapiens) (UniProt P11712); experiment: qHTS Assay for Inhibitors and Substrates of Cytochrome P450 2C9 (AID 883); further: nearly all actives have a fitted effect of over 60% in size
# Outline: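 10nM CYP2C9 + 100uM Luciferin-H (=KM), 25mM KPO4; cpd 10 min 37C; NADPH regen, 60 min 37C; stop/detect with P450 Glo-Buffer 20 min; luminescence. Norm. to 57uM sulphaphenazole as full inhibition.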
# [10] = molecular target: Cytochrome P450 2D6 (Homo sapiens) (UniProt P10635); experiment: qHTS Assay for Inhibitors and Substrates of Cytochrome P450 2D6 (AID 891);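 further: luciferin methyl ether substrate demethylated by CYP2D6 with NADPH regeneration; nearly all actives have a fitted effect of over 60% in size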
# Outline: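 Human CYP2D6 (5 nM) with 30 uM Luciferin-ME EGE (at Km) in 100 mM KPO4, compound preincubated 10 min, then NADPH regeneration system for 60 min at room temperature. Luciferin read by luminescence; normalized to 1.43 uM quinidine.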
# [11] = molecular target: Cytochrome P450 2C19 (Homo sapiens) (UniProt P33261); experiment: qHTS Assay for Inhibitors and Substrates of Cytochrome P450 2C19 (AID 899); further: nearly all actives have a fitted effect of over 60% in size
# Outline: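 Luminescent read-out of luciferin formed from Luciferin-H EGE (10uM, equal to KM). Enzyme 5nM in 50mM KPO4; compound added, 10 min at 37C, then NADPH regenerating system for 60 min at 37C. Full inhibition defined by 57uM ketoconazole.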
# [12] = Confirmation and Secondary Assay for Modulators of Hemoglobin Beta Chain Splicing at IVS2 654 locus (AID 910);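 further: HeLa cells stably carrying EGFP split by mutant beta-globin IVS2-654 intron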
# Outline: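 HeLa cells stably expressing EGFP interrupted by β-globin IVS2-654 intron, seeded overnight in Opti-MEM/2% FCS, then treated 2 days at 37 °C. Restored splicing read as total peak GFP intensity per well by laser scanning cytometry (488 nm excitation, 500–520 nm emission); 500 nM antisense PNA as control.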
# [13] = Confirmation and Secondary Assay for Modulators of Hemoglobin Beta Chain Splicing at IVS2 705 locus (AID 930);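 further: HeLa cells stably expressing the EGFP-705 splicing reporter; GFP fluorescence per well restored by corrected splicing of the IVS2-705 intron in EGFP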
# Outline: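 Per-well GFP, captured at 1 x 8 µm resolution with 488 nm excitation, served as the read-out for HeLa EGFP-705 cells incubated 2 days with test compound versus DMSO.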
# [14] = qHTS Assay for Lipid Storage Modulators (AID 1519; calls by dose curve); details: Drosophila S3 cells, BODIPY lipid droplet/cell ratio, laser cytometry, cells loaded with oleic acid
# Outline: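 Cells seeded at 5,000 per well were treated with compounds over a concentration series and loaded with oleic acid (400 uM, as added). Lipid droplet fluorescence (488 nm excitation, 500-530 nm channel) was read by laser-scanning cytometry and normalized to 20 uM Triacsin C.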
# [15] = molecular target: Ubiquitin carboxyl-terminal hydrolase 1 (Homo sapiens) (UniProt O94782); experiment: Inhibitors of USP1/UAF1: Pilot qHTS (AID 504865);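 further: rhodamine fluorescence freed from ubiquitin-rhodamine substrate followed over time; top concentration of the series differs between compounds; nearly all actives have a fitted effect of over 35% in size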
# Outline: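 Enzyme-free wells gave the negative control, while test wells held 1nM USP1/UAF1 preincubated with compound for 15 min at room temperature. Ub-Rho at 150nM final started the reaction, and fluorescence at 480/540 nm was recorded kinetically.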
# [16] = molecular target: Rap guanine nucleotide exchange factor 3 (Homo sapiens) (UniProt O95398); experiment: Confirmatory qHTS for antagonist of cAMP-regulated guanine nucleotide exchange factor 3 (EPAC1) (AID 1645880); further: nearly all actives have a fitted effect of over 55% in size
# Outline: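 Nucleotide exchange uses 100 nM EPAC1, 250 nM RAP1B-BODIPY-GDP and 50 uM GDP, with compounds in a concentration-titration series. After 5 min at room temperature, fluorescence (480 nm ex/540 nm em) is read every 5 min for 30 min. Data are normalized to control ATA and DMSO.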
# [17] = molecular target: Rap guanine nucleotide exchange factor 3 (Homo sapiens) (UniProt O95398); experiment: Confirmatory qHTS for agonist of cAMP-regulated guanine nucleotide exchange factor 3 (EPAC1) (AID 1645881);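 further: EPAC1 catalysed release of BODIPY-GDP from Rap1B seen as fluorescence loss; nearly all actives have a fitted effect of over 75% in size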
# [18] = molecular target: Rap guanine nucleotide exchange factor 4 (Homo sapiens) (UniProt Q8WZA2); experiment: Confirmatory qHTS for agonist of cAMP-regulated guanine nucleotide exchange factor 4 (EPAC2) (AID 1645884);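 further: nucleotide exchange releases bodipy-GDP from Rap1 and this lowers its fluorescence; nearly all actives have a fitted effect of over 65% in size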
# [19] = molecular target: Rap guanine nucleotide exchange factor 4 (Homo sapiens) (UniProt Q8WZA2); experiment: Confirmatory qHTS for antagonist of cAMP-regulated guanine nucleotide exchange factor 4 (EPAC2) (AID 1645885); further: nearly all actives have a fitted effect of over 25% in size
# Glucocorticoid receptor (Homo sapiens), sequence (P04150 whole entry, looked up, the tested form may be a part): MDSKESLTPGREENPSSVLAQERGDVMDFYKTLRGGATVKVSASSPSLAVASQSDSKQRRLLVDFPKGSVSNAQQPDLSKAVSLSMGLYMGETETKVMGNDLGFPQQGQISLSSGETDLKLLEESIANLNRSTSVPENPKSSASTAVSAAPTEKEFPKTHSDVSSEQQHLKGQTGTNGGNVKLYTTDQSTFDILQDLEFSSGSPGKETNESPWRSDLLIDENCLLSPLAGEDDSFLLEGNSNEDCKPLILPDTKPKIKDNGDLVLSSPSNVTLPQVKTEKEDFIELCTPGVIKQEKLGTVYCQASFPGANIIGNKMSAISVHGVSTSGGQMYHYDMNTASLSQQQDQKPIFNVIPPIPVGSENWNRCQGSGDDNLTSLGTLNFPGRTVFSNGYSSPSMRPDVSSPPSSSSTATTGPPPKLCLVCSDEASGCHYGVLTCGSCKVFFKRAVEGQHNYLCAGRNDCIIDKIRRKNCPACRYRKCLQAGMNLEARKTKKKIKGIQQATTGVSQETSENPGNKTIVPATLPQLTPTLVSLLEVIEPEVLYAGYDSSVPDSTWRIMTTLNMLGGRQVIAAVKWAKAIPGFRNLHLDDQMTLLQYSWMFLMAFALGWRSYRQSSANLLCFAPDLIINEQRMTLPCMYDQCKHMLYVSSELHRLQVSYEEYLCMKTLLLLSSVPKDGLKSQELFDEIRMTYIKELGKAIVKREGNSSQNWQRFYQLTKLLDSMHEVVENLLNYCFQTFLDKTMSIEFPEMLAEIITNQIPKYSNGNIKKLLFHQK
# 3',5'-cyclic-AMP phosphodiesterase 4B (Homo sapiens), sequence (Q07343 whole entry, looked up): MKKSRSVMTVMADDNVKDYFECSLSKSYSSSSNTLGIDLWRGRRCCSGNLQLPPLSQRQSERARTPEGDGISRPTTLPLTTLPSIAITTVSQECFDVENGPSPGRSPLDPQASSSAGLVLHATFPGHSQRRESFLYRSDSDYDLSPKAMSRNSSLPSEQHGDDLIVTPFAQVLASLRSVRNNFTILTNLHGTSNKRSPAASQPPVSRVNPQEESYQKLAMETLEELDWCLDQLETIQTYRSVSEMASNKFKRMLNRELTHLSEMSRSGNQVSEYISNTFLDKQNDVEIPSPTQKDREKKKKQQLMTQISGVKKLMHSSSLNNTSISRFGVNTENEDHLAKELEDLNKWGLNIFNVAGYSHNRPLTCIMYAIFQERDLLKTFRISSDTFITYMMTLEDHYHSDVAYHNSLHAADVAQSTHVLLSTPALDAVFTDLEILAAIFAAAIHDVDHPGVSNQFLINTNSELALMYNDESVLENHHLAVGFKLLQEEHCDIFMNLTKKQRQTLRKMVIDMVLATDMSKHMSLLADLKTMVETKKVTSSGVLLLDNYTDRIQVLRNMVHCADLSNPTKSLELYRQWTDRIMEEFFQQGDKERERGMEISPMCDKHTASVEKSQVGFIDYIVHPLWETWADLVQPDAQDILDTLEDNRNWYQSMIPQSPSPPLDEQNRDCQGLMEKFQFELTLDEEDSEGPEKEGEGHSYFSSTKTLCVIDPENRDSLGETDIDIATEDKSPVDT
# Cytochrome P450 1A2 (Homo sapiens), sequence (P05177 whole entry, looked up): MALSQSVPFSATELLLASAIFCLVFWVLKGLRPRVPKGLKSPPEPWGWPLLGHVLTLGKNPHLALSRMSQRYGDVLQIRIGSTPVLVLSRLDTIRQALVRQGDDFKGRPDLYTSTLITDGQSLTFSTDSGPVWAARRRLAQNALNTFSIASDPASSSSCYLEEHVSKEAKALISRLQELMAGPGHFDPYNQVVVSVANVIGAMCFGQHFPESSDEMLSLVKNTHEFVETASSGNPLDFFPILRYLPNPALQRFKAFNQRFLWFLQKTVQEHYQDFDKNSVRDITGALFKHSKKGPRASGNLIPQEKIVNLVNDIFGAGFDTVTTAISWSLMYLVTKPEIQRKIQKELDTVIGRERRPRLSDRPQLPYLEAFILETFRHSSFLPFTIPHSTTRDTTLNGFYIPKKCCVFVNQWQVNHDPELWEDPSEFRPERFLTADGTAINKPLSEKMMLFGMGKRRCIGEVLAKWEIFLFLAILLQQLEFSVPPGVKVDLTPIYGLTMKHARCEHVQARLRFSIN
# Rap guanine nucleotide exchange factor 4 (Homo sapiens), sequence (Q8WZA2 whole entry, looked up): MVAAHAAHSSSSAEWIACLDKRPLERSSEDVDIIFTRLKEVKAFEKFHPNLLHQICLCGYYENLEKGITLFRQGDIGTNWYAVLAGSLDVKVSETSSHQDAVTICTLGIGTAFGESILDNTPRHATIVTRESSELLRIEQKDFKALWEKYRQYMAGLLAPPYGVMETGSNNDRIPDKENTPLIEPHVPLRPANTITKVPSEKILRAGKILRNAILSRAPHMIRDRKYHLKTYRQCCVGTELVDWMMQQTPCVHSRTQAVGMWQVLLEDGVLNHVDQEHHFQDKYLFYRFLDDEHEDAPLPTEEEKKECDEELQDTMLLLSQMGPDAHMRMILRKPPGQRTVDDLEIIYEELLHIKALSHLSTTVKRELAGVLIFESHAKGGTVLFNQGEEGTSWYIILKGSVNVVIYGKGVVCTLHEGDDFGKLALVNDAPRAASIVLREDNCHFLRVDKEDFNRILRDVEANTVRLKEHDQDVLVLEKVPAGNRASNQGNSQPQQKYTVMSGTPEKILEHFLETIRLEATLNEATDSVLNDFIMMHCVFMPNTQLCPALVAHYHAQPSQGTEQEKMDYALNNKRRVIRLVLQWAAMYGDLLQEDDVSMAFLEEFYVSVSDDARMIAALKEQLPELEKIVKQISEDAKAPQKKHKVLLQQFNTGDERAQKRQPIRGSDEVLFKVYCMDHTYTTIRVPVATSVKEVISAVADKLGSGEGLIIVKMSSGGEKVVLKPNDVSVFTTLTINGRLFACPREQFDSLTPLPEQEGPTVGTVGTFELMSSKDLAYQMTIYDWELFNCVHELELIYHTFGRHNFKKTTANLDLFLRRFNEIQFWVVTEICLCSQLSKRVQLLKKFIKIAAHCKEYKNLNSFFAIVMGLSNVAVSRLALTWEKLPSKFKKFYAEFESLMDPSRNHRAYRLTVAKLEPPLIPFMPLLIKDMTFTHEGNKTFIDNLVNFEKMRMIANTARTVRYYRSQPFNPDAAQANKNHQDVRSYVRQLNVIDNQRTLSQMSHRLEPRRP
# Rap guanine nucleotide exchange factor 3 (Homo sapiens), sequence (O95398 whole entry, looked up): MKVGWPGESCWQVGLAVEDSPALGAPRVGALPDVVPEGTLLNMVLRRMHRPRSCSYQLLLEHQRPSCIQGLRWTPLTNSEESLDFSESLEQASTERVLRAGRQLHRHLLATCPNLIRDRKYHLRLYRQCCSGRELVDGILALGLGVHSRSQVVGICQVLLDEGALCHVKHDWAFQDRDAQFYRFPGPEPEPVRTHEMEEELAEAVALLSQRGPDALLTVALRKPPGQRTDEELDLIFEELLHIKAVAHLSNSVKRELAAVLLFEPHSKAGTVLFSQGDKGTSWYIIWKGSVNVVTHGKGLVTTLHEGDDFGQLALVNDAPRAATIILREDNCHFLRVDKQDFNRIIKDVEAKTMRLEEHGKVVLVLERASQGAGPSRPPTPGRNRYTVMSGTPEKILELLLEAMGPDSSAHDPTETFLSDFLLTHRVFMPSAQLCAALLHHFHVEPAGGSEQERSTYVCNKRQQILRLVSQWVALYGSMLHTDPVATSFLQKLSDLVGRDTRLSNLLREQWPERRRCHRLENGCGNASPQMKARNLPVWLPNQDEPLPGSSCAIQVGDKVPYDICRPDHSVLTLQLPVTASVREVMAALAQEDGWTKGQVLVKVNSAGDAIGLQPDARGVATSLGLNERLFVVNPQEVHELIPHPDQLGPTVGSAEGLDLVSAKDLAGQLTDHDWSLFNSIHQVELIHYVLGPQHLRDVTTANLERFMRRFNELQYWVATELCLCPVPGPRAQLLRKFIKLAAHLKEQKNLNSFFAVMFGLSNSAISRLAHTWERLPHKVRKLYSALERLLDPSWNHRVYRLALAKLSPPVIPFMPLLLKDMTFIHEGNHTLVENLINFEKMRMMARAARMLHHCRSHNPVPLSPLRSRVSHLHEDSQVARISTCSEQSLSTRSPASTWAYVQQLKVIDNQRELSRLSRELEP
# DNA dC->dU-editing enzyme APOBEC-3G (Homo sapiens), sequence (Q9HC16 whole entry, looked up): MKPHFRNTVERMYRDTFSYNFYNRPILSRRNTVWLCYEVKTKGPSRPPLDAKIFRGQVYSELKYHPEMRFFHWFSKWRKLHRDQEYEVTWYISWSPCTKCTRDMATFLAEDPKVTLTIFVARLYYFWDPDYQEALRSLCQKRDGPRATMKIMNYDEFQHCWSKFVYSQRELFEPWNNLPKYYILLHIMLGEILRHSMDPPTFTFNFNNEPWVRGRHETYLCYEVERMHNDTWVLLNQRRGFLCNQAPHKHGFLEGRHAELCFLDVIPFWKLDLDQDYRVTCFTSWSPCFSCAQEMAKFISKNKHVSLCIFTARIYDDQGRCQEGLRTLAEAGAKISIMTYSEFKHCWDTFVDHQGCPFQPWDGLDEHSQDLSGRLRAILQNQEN
# Cytochrome P450 3A4 (Homo sapiens), sequence (P08684 whole entry, looked up): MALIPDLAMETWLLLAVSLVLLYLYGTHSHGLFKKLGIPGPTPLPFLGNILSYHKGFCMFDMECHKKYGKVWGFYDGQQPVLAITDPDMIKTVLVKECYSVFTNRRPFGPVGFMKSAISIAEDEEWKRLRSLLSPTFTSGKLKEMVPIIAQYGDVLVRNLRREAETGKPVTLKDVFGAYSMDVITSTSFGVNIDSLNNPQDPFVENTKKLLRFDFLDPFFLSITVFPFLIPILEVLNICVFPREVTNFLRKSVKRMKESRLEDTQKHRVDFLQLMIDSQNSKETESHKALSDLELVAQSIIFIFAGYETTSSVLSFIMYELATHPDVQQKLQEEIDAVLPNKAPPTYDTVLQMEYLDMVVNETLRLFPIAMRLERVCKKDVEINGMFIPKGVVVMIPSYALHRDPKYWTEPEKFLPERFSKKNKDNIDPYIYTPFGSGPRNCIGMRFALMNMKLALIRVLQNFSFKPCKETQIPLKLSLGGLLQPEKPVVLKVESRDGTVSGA
structure (smiles),measurement,setting,value
O=[N+]([O-])c1cccc2c[nH]nc12,Potency,[1],2.51 µM (active)
same,Potency,[2],> 46 µM (inactive)
same,Potency,[3],inactive
same,Potency,[4],inactive
same,outcome,[5],inactive
same,outcome,[6],inactive
N#CCCn1c(=O)c(-c2ccc(F)cc2)nc2cnc(Oc3cccc(Cl)c3)nc21,Potency,[1],0.501 µM (active)
same,Potency,[7],> 9.22 µM (inactive)
same,Potency,[2],> 46 µM (inactive)
same,Potency,[3],inactive
same,Potency,[8],inactive
same,outcome,[6],inactive
COc1cc2ccc(=O)oc2cc1O,Potency,[1],5.01 µM (active) and 12.6 µM (active)
same,Potency,[7],> 20.6 µM (inactive) and > 46 µM (inactive)
same,Potency,[2],> 20.6 µM (inactive) and > 46 µM (inactive)
same,Potency,[3],inactive
same,Potency,[8],inactive
same,Potency,[9],inactive
same,Potency,[10],inactive
same,Potency,[11],inactive
same,Potency,[12],inactive
same,outcome,[13],inactive
same,"activity change, negative = inhibition",[14]; at 25.7 µM (top of the series),-4.36% (inactive)
same,"activity change, negative = inhibition",[14]; at 57.5 µM (top of the series),6.76% (inactive)
same,max response,[14]; measured here: cell count channel max response,-18% and -2.53%
same,max response,[14]; measured here: lipid channel max response,-21.2% and 0.189%
same,Potency,[15],inactive
same,outcome,[5],inactive
same,Potency,[16],inactive
same,Potency,[17],inactive
same,Potency,[18],inactive
same,Potency,[19],inactive
CCNc1ncc2nc(-c3ccccc3)c(=O)n(CCc3ccccc3)c2n1,Potency,[1],12.6 µM (active)
same,Potency,[7],> 9.22 µM (inactive)
same,Potency,[2],> 46 µM (inactive)
same,Potency,[3],inactive
same,Potency,[8],inactive
same,Potency,[4],inactive
same,outcome,[6],inactive
